Measurements reported in PubChem BioAssay AID1347426 (Functional Genomics Laboratory (NCATS/FGL), 2020).
Out of some 31,000 sequences screened, about 1,400 (4.5%) were called active.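 How the source made its calls: active means median seed-adjusted z-score above 1 or below -1; inactive means the rest.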 The sample as a whole holds a higher share of actives than the screen did.

assay: Novel Modifiers of Survival Motor Neuron (SMN) Protein: Gene Identification via Genome-wide siRNA Screen; conditions: HEK293T SMN2-luciferase reporter, siRNA knockdown, 72 h; actives lie on both sides;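 further: luminescence tracks full-length SMN protein made from the SMN2 reporter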
Method in brief: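 HEK293T cells stably carrying an SMN2 promoter/splicing cassette–luciferase reporter were reverse-transfected with 1 pmol siRNA per well (druggable-genome library, 3 siRNAs per gene) and grown 72 h at 37 °C. Luminescence, normalized to negative-control siRNA and log10-transformed, was scored as MAD.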

Sequence | median seed-adjusted z-score
GGAGAUUCACGAGCUGCGATT against EGFL8 | 0.365 (inactive)
GCAGUUAGAUGUCAGGACATT against PPIA | 0.0169 (inactive)
GCCUGUUCGAAAGCGCAAATT against UBR4 | 0.602 (inactive)
CCACGUUUUGAUCAACAAUTT against RDH11 | -0.241 (inactive)
GCUCGUAGUUGGGAUAACATT against FRAP1 | -1.02 (active)
GAACUGUCGUAAACGCAAATT against NFE2L3 | 0.118 (inactive)
CAACAAGUGUAACGACGAUTT against SMPD3 | -0.0115 (inactive)
GCAUCGAGCAGGAACAGAATT against ATP2B2 | 1.37 (active)
CGAUAUUUAUCCUUACCUATT against SLC9A2 | -1.02 (active)
GCUAACUACCAAGUCCUAATT against SLC8A1 | 0.221 (inactive)
CCCUUUUACUAUUCAGCGATT against PPP4R2 | 0.211 (inactive)
GGCCUAUUUCCAAACCGAUTT against RICS | 0.665 (inactive)
GGGAAGUCUUUUAAUCGUATT against ZNF780B | -0.332 (inactive)
GGAUAAUGGAGAACUCAGATT against NSFL1C | -0.0899 (inactive)
GCCUUAAGAUCUCGGCGUATT against PTPRK | 0 (inactive)
CGGCAAUUGUUGACGUGAATT against TXNDC11 | 0.642 (inactive)
CCAAGGUUUUGGAUAGCAATT against RHBDL2 | 0.0701 (inactive)
GCUACAUCUUUAUAAGGGATT against IL12RB2 | 0.368 (inactive)
GCCUAGACCUCUUCGCUUUTT against PASK | 0 (inactive)
GACUGUAUCCAAACGAAUUTT against SLITRK2 | -0.246 (inactive)
GCAAAUCAGAGGUUCAGAUTT against SQLE | -1.14 (active)
GCUUUUCUCUUACAAUUCATT against ZNF557 | -0.197 (inactive)
CUGCUAGUCUGUCUCCAAATT against SPINK7 | -0.409 (inactive)

Sequence | median seed-adjusted z-score
UGGUCCGACUGGUACGACATT against TAC1 | 0.0499 (inactive)
UUACUUUCCUAGUAAGCAATT against GNA12 | 0.598 (inactive)
GCGGGAGAAGCUUACCUUUTT against DPP3 | -0.261 (inactive)
GGACAUUUCAUGAGUCAUUTT against 8-Mar | -0.106 (inactive)
GCUGGUACCCGUCAACAAATT against ABCC10 | -1.56 (active)
GGACUUUUACACCACCUUUTT against NRXN2 | -0.485 (inactive)
CGCCUUGAAUGGGAGCAAATT against C2 | -0.0549 (inactive)
GGAUGGUCUUUUAGUAAGATT against CBR4 | -0.66 (inactive)
CACUUGAUGUUAUUCGUGUTT against MOAP1 | 0.0405 (inactive)
AUACAUCAAAGAUUAGUAATT against NTS | 0.518 (inactive)
CAAUUCUUAUUGACUCAUATT against IFNA1 | -0.625 (inactive)
GAAGUUUGACCAUGACUUUTT against ACCN5 | 0.227 (inactive)
GCACCUUUGUGACCUAUGATT against KIF9 | 0 (inactive)
GACAAAAAGUCCAACCCUATT against CYB5R3 | -0.901 (inactive)
GUCCUUAUCUUUGCAAAUATT against ARL5B | -0.506 (inactive)
ACCACGCAUUAAAACCAAATT against PRKCE | 0.568 (inactive)
CAUCGCCUAUAUGAAAUAUTT against PLA2G10 | 1.07 (active)
CAAUAUGAAGGUCGAAUUATT against TPR | -1.03 (active)
CCAUGCCCUAUGUUAAGAATT against RRM2B | -0.128 (inactive)
GAUACACUUUGUCACCAAATT against FLT3LG | -0.166 (inactive)
GGUCCGGAAUGUGAACUUUTT against SERPINE2 | 0.0144 (inactive)
GGAUGUUCGUCAUAUUGAATT against IRAK3 | 0.155 (inactive)
CCGACACGCUCUACAAUAATT against BRUNOL6 | -0.542 (inactive)

Sequence | median seed-adjusted z-score
CGUUAUUGUUAGCAACACUTT against ZNF280A | -0.207 (inactive)
CGAUUGCCCAUCAUCCUGATT against HAO2 | 0.039 (inactive)
UGGACAACUUUGUACCUAATT against EBP | 0.017 (inactive)
GCAAAACGGAGGAUUGAGATT against EIF5B | 1.68 (active)
GCACUACUCCGAGAAGUUATT against NEK6 | -0.674 (inactive)
AAGACAUACCGACCUCUUATT against PPIL3 | 0.282 (inactive)
GCAAAUGAGUGUGACCUAATT against RAB38 | -0.165 (inactive)
GAAUCGCAAGGAUAUGAUATT against MSH2 | 0 (inactive)
CCACAGAGGCUAUGCUAAATT against ACE | 0.0874 (inactive)
CGCAAAAAGGCAGACGAAATT against DUX5 | -0.295 (inactive)
UGGAAUAAGUGGGCUCUGATT against ADM | 0.65 (inactive)
GGGUGAAGUCUCUCAAGAATT against LLGL1 | -1.13 (active)
CCACCCUUCCGAGACAUGATT against TOP3B | -1.11 (active)
GUGUGAUGGUUGUAAACGATT against ZMYM6 | -0.355 (inactive)
CCCUGUUAGUAACGGCAAATT against OBFC2B | -0.061 (inactive)
GAUUGACCUGCGUUACGAATT against ADCK2 | 0.0823 (inactive)
CUACCGGAUUGAGAUGGAATT against MEGF6 | 0 (inactive)
GCUGCGUCAUUUUCGAAAATT against MOXD1 | -0.162 (inactive)
GCAGAGUCAUGACCAGGGATT against CHST6 | 0.372 (inactive)
GGUCCGUGACGAGAAGUUATT against RAB4A | 0.0022 (inactive)
CAACGUAUCAGAUUGAGAATT against ZNF281 | 1.19 (active)
CUUUAACUGGGAUCACUGUTT against FOLR3 | 0 (inactive)
GACCCAGCCGAAUACAACATT against NDUFB4 | -0.697 (inactive)
